In ChEMBL document CHEMBL3988442, “University of Dundee, Small-Polar-MMV Screening Library” (2021):

Target: AMP-activated protein kinase, AMPK (Homo sapiens) (UniProt P54646+O43741+P54619+Q9UGJ0+Q9Y478+Q13131+Q9UGI9)
Experiment: AMP-dependent Kinase enzyme assay. An in vitro enzyme assay that detects ADP turnover that is directly proportional to AMPK activity. This uses naive AMPK that is activated during the assay with MK-8722
Assay type: functional
Design: scale not given: direction of the effect not stated beside the values
Details: 30 µM

Point of comparison: `CN(Cc1ccc(C#N)cc1)C(=O)c1ccn(C)c(=O)c1`, Percent Effect 5.01%. Against it:
- O=C(c1cnco1)N1CCC(Cc2cccc3ncccc23)CC1 — higher, 5.42%
- Cn1cc(CN2CCCC(O)C2)c(-c2ccccc2F)n1 (centres undefined) — higher, 5.23%
- COc1cc(CN(C)[C@@H]2COC[C@H]2c2ccc(F)cc2)cc(OC)c1 — lower, -11.5%
- CCC(C)C(=O)Nc1ccc(CCN2CCOCC2)cc1 (centres undefined) — higher, 11.3%
- COCCN1C[C@H]2CC[C@@H]1CN(C(=O)CCc1n[nH]c(C)c1C)C2 — lower, -0.161%
- CC1CCCCN1C(=O)COc1nc(C(C)(C)C)no1 (centres undefined) — lower, -0.675%
- CCn1ccnc1CNCc1ccc(C)cc1OC(C)(C)C — higher, 25.5%
- C[C@@H]1CN(S(=O)(=O)N2CCCC2)CC[C@@]1(O)C1CCOCC1 — lower, -5.74%
- CC(C)Cc1noc(CC2CCS(=O)(=O)C2)n1 (centres undefined) — lower, -13.3%
- CCc1cc(NCCCNS(C)(=O)=O)nc(-c2ccncc2)n1 — lower, -3.23%
- O=C(NCCS(=O)(=O)N1CCN(c2ncccn2)CC1)C1CC1 — lower, 1.52%
- CC(C)CN(C(=O)Nc1cccc(C(=O)N(C)C)c1)C1CC1 — lower, 0.783%
- Cc1cccc(C(=O)N2CC(=O)N(c3ccccc3Cl)CC2C)n1 (centres undefined) — higher, 20.1%
- CC(=O)N[C@H]1CCO[C@@H](c2cccc(NC(=O)Cc3ccccc3)c2)C1 — higher, 7.18%
- Cc1ccc(C2(O)CCN(C(=O)CCn3c(C)cccc3=O)CC2)nc1 — lower, -22.2%
- CCN1CCC(CC(=O)NCCc2nc(C)cc(C)n2)CC1 — lower, 1.66%
- Cc1noc(C)c1CN1CCCC1c1nnc2ccccn12 (centres undefined) — lower, -3.49%
- COc1cccc(CCC(=O)Nc2ccn(C)n2)c1OC — higher, 10.3%
- Fc1ccc(C2CCCCN2Cc2cc(-c3ccccn3)no2)cc1 (centres undefined) — higher, 7.03%
- O=C(NCCc1ccccn1)N1CCOC(c2ccccc2Cl)C1 (centres undefined) — lower, -1.2%
- Cc1nn(-c2ccccc2)c2nc(C(C)(C)CN3CCN(C)CC3)[nH]c12 — higher, 9.98%
- Cc1nsc(C(=O)NCCc2ccc(Cl)cc2)n1 — lower, -0.0138%
- O=C1OCCN1Cc1nc(C2(c3ccc(F)cc3)CCOC2)no1 (centres undefined) — higher, 8.23%
- COc1ncc(NCc2cc(C#N)cs2)cc1C(N)=O — higher, 6.61%
- O=C(c1cccnc1)N1CCOC(Cc2ccccc2Cl)C1 (centres undefined) — higher, 11%
- FC(F)(F)c1cccc(OC2CCN(Cc3c[nH]cn3)CC2)c1 — higher, 18%
- CN1CC2(CCCN(C(=O)Cc3cccc(O)c3)C2)OC1=O (centres undefined) — higher, 8.24%
- c1ccc(CCN2CCN(C3CCOC4(CCOCC4)C3)CC2)nc1 (centres undefined) — lower, -2.83%
- Cc1cc(CNS(=O)(=O)CCCC#N)ccc1N(C)C — lower, -7.86%
- O=C(C1CNCCN1C(=O)CCOc1ccccc1)N1CCOCC1 (centres undefined) — higher, 13%
- COc1ccc(-c2cnc(CN(CC(N)=O)C3CCCC3)o2)cc1 — lower, -2.59%
- CCC(=O)N1CCC(c2ncc(C(=O)Nc3ccccc3)c(C)n2)C1 (centres undefined) — higher, 8.33%
- COc1ccccc1OCCN(C)Cc1c(C2CC2)[nH]c2ncccc12 — higher, 11.7%
- Cn1ccnc1-c1nc(N2CCCCC2)ncc1-c1ccccc1F — higher, 9.62%
- CC(C)Cc1nc(C[S+]([O-])CC(=O)NCc2ccccc2)no1 (centres undefined) — lower, 0.747%
- COC(CNC(=O)c1ccc(NC(C)=O)cc1)c1cccc(Cl)c1 (centres undefined) — lower, 1.2%
- Cc1ncc(CNC(=O)NCc2c(F)cccc2OC(F)F)s1 — higher, 6.42%
- Cc1ccc(N2CCC(c3cc(Cc4ccccc4)n[nH]3)CC2)nn1 — higher, 10.9%
